Sampled rows, rich in hits. Any-hit rate of the full collection: about 14%.
USP28 block: human USP28 deubiquitinase inhibition | Q96RU2 | purified USP28, Ub-rhodamine cleavage fluorescence, 30 min | inhibition, % at 25 µM | 47,000 compounds, 3% hits | AID 1645857
Target sequence (Q96RU2 whole entry, looked up): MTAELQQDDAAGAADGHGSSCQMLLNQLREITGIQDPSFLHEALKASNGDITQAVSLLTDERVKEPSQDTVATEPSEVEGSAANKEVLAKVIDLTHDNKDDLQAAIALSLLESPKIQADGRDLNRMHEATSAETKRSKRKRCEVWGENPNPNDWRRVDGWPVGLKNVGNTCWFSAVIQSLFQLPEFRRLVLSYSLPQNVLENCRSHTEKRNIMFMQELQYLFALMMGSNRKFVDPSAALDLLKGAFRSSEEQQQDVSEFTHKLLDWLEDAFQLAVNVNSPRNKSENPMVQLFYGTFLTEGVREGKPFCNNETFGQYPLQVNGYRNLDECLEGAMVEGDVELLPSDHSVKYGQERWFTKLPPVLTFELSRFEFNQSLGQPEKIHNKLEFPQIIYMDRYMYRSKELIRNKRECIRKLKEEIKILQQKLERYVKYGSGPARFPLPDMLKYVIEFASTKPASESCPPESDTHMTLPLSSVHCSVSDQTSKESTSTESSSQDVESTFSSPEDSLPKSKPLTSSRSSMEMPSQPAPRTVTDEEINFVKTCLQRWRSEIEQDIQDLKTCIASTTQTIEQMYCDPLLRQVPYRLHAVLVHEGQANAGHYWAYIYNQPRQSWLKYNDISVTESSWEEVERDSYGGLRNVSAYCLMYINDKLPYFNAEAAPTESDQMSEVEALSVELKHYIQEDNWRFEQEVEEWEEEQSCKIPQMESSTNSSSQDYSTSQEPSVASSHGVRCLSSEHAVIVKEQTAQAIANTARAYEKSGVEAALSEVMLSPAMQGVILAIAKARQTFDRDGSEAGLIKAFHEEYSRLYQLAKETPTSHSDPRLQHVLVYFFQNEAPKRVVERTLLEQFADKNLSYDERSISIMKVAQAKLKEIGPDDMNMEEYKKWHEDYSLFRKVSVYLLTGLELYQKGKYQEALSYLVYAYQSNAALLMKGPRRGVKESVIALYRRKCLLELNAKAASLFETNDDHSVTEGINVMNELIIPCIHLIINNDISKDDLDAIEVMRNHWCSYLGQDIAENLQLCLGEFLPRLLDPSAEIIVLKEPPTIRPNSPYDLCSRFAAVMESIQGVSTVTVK
USP10 block: human USP10 deubiquitinase inhibition; Q14694; purified USP10, Ub-rhodamine fluorescence, 60 min; inhibition, % at 20 µM; 47,000 compounds, 1.1% hits
USP8 inh: blocks human USP8 ubiquitin-rhodamine cleavage; P40818; purified USP8, Ub-rhodamine cleavage fluorescence, 30 min; inhibition, % at 20 µM; 47,000 compounds, 4.2% hits; AID 1645853
USP17 block: blocks human USP17 ubiquitin-rhodamine cleavage; A8MUK1; purified USP17, Ub-rhodamine cleavage fluorescence, 3 h; inhibition, % at 50 µM; 47,000 compounds, 6.5% hits
USP30 inh: blocks human USP30 ubiquitin-rhodamine cleavage; Q70CQ3; 47,000 compounds, 5.3% hits; AID 1645860; purified USP30, Ub-rhodamine cleavage fluorescence; inhibition, % at 25 µM
Hits are given with their value; - = inactive; . = no result given. Rule as the data show it: active = inhibition above about 30%; inactive = the rest.

SMILES	USP28 block	USP10 block	USP8 inh	USP17 block	USP30 inh
COc1ccc(-c2nn(-c3ccccc3)c3[nH]c(=O)c(CNCc4cccs4)cc23)cc1	-	-	82	-	-
COc1ccc(OC)c2sc(N(Cc3ccncc3)C(=O)c3ccco3)nc12	-	-	-	-	43
Cc1ccc2[nH]c(=O)c(-c3nc4ccc(C)cn4c3NCc3ccc4c(c3)OCO4)cc2c1	-	-	-	-	-
COc1ccc(/C=C/C(=O)Nc2cc(C)ccn2)cc1	46	-	-	-	-
Cc1ccc(NC(=O)Nc2cccn3nc(C)nc23)cc1	47.4	-	-	-	-
O=C(CCn1nnc2cc(-c3noc(-c4ccccn4)n3)ccc21)N1CCOCC1	-	-	-	-	-
O=C(OCC(=O)N1CCC(Cc2ccccc2)CC1)c1cccc(S(=O)(=O)N2CCOCC2)c1	-	-	-	-	-
CCCCCCCCCc1cc(OC(=O)c2c(CCCCCCCCC)cc(O)cc2O[C@@H]2O[C@H](CO)[C@@H](O)[C@H](O)[C@H]2O)cc(O)c1C(=O)O	101	97	95	100	104
CC(=O)c1ccccc1NC(=O)COc1ncnc2scc(-c3ccc(F)cc3)c12	-	-	-	-	-
O=C(Cc1noc2ccccc12)NCC(=O)Nc1ccc(Cl)cc1	-	-	-	77.0	-
COc1nn(C)cc1C(=O)N1CCC(C(=O)Nc2ccc(Br)cc2F)CC1	45	-	-	-	-
CCCNC(=O)c1nc2c(o1)CN(C(=O)c1cccnc1)C2	-	-	-	-	-
O=C(COc1ccccc1F)N1CCSc2ccc(Cl)cc21	41.4	-	-	31.5	34.2
CC(=O)Nc1ccc(S(=O)(=O)N2CCCC(C(=O)NCCc3ccccc3)C2)cc1 (centres undefined)	-	-	-	-	-
O=C(COc1ccccc1F)N1CCC(Cc2ccccc2)CC1	-	-	-	-	-
Cc1ccc(NC(=O)C2C3C=CC4(O3)C2C(=O)N(CCc2ccccc2)C4C(=O)NC2CCCCC2)cc1Cl (centres undefined)	-	-	33.9	-	-
Cc1nc(SCC(=O)NC(C)c2ccccc2)c2oc3ccccc3c2n1 (centres undefined)	-	39.7	-	37.9	-
CCOc1ccccc1C(=O)N(c1ccccn1)C1CCCCC1	-	-	-	-	-
O=C(COc1ncnc2cc([N+](=O)[O-])ccc12)NCc1ccc2c(c1)OCO2	-	-	65.6	-	-
CCOCCCNC(=O)C1c2ccccc2C(=O)N(CC(C)C)C1c1cccs1 (centres undefined)	-	-	-	-	-
Cc1ccc(NC(=O)N2CCC(c3nc4c(cnn4C(C)C)[nH]3)CC2)cc1	-	-	-	-	-
Cc1nc(SCC(=O)Nc2ccc(C)c(Cl)c2)c2oc3ccccc3c2n1	-	-	-	43.7	39.3
COc1ccccc1C(=O)Nc1ccc(Oc2nc(C)nc3sc4c(c23)CCCC4)cc1	-	-	-	-	-
CC(C)c1ccc(NCc2cc3cc4c(cc3[nH]c2=O)OCCO4)cc1	-	-	-	-	-
O=C(c1ccc2c(c1)CCC2)N1CCCC(c2ccncn2)C1 (centres undefined)	-	-	-	-	-
SMILES	USP28 block	USP10 block	USP8 inh	USP17 block	USP30 inh
Cc1nnc(-c2cn(CC(=O)NCc3ccccc3)c3ccccc23)o1	-	-	-	-	-
Cc1cccc(N2CCn3c2nc2c3c(=O)n(CCN3CCOCC3)c(=O)n2C)c1	-	-	-	-	37.5
CC(=O)c1cccc(NC(=O)C2(c3ccc(Cl)cc3)CCC2)c1	-	-	-	-	-
Cc1ccc(/C=C/C(=O)Nc2ccc3c(c2)OCCO3)cc1	79.6	-	-	-	-
O=c1[nH]c2ccccc2n1CCCOc1ccc(Cl)cc1	39.8	-	-	-	-
O=C(Cn1c(=O)n(CCC(=O)N2CC=C(c3ccccc3)CC2)c(=O)c2ccccc21)NCc1ccco1	-	-	51	63	-
Cc1noc(-c2cc3c(ccc4ccccc43)oc2=O)n1	-	-	-	42.2	-
Cc1ccc(C)c(NC(=O)CSc2cc(N3CCCCC3)ncn2)c1	-	-	-	-	40.7
Cc1ccc(-n2c(=O)[nH]c3c(C(N)=O)nc(C4CCCCC4)nc32)cc1	-	-	-	-	-
CCc1cccc(NC(=O)N2CCC3(C2)Nc2cccnc2NC3=NC(C)(C)C)c1 (centres undefined)	-	-	-	-	-
Cn1c(SCCOc2ccccc2)nnc1-c1ccc2c(c1)OCCCO2	-	-	-	-	-
O=C(Nc1ccc(Cl)cc1)c1cccc(OCc2ccccc2)c1	-	-	-	-	-
COc1ccc2nc3c(cc2c1)CN(CC1CC1)C(=O)CO3	-	-	-	-	40
CCc1noc(-c2ccc(-n3ncc(C(=O)N4CCC(C)CC4)c3C)nc2)n1	-	-	-	-	-
CSc1ccc(C(=O)Nc2nc(-c3ccncc3)cs2)cc1	-	-	44	-	-
Cc1ccc(-c2ncc(C(=O)Nc3ccc(F)cc3)c(-c3ccncc3)n2)cc1	-	-	48.3	-	-
CCOc1ccc(S(=O)(=O)Nc2ccc(Cn3cncn3)cc2)cc1	-	-	-	-	-
O=C(Nc1ccc2c(c1)OCO2)c1cc(CN2CCCC2)on1	-	-	53.0	34.6	-
COc1cccc(OC)c1C(=O)OCC(=O)Nc1ccc(Oc2ccccc2)cc1	34	-	-	-	-
Cc1cccc(-n2c(=O)[nH]c3c(C(N)=O)nc(-c4ccccn4)nc32)c1	-	-	-	-	-
COc1ccc(CC(=O)Nc2cc(-c3cn4cccnc4n3)ccc2C)cc1	-	-	-	37.5	-
CSc1ccc(CNC(=O)CC2CCN(S(=O)(=O)c3ccc(C)cc3)CC2)cc1	30	-	-	-	50
COc1ccc(CN(C)[C@@H]2CN(C(=O)c3nccn3C)C[C@H]2O)cc1	.	-	-	-	.
O=C(c1cc(C2CC2)on1)N1CCc2ccccc2C1	-	-	-	-	-
CS(=O)(=O)N(CC(=O)N1CCC(Cc2ccccc2)CC1)c1cccc2ccccc12	-	-	-	-	-
SMILES	USP28 block	USP10 block	USP8 inh	USP17 block	USP30 inh
COc1ccccc1C(=O)NCc1noc(-c2cccc(C)c2)n1	-	-	-	-	-
CC12c3ccc4c(c3C(=O)c3occ(c31)C(=O)CC2O)CCC4=O (centres undefined)	54	-	-	-	-
O=C(Nc1ccccc1Cl)c1cc(-c2ccncc2)n[nH]1	78.5	-	-	74.2	92.1
O=C(NC1CCCCCC1)c1ccc(N2CCOc3ccccc32)s1	-	-	-	-	-
CNC(=O)c1cc2nc(N(C)C)n(-c3ccccc3)c2s1	-	-	77.4	54.4	-
Cc1nn(-c2ccc(Cl)cc2)c2[nH]c(=O)c(CNc3ccc(C(C)(C)C)cc3)cc12	-	-	-	39	-

From PubChem BioAssay
